The panel holds about 83,000 compounds, 20% with a hit somewhere; the sample as a whole holds those more often.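 48-hour exposure, single concentration, 96-well plates; percent growth endpoint where 0 means no net growth. Active: below 10.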 Calls of active or inactive are those of the source.
Key:
Assay in all cases: NCI-60 one-dose screen, 48 h (100 = growth as untreated, 0 = no growth, -100 = all killed)
Conditions in all cases: 10 µM unless noted
[1] = tested on: T-47D breast
[2] = tested on: BT-549 breast
[3] = tested on: MDA-MB-435 melanoma
[4] = tested on: SW-620 colon
[5] = tested on: MCF7 breast
[6] = tested on: HCT-116 colon
[7] = tested on: HCC-2998 colon
[8] = tested on: KM12 colon

Measured: growth

C[C@H](NC(=O)[C@@H](C)N)[C@H](Oc1ccc2c(cnn2-c2ccc(F)cc2)c1)c1ccc2c(c1)OCCO2
inactive: [1] 36.2% | [2] 32.9% | [3] 45.4% | [4] 62% | [5] 46.4% | [6] 38.6% | [7] 28.1% | [8] 36.1%

O=C(c1ccc(Cl)cc1)N1CCN(c2ccnc3cc(Cl)ccc23)CC1
inactive: [1] 58% | [2] 106% | [3] 97.5% | [4] 104% | [5] 83.7% | [6] 81.5% | [7] 108% | [8] 94.9%

O=C(Cn1c(=O)sc2nc3ccccc3nc21)Nc1ncc(Cc2cccc(Cl)c2Cl)s1
inactive: [1] 81.6% | [2] 100% | [3] 101% | [4] 100% | [5] 91.6% | [6] 102% | [7] 101% | [8] 99.9%

C#COc1cccc(Nc2ncnc3ncc(NC(=O)CCl)cc23)c1
active: [4] -55.1% [6.25 µM] | [5] -0.408% [6.25 µM] | [6] -32.6% [6.25 µM]
inactive: [1] 30.5% [6.25 µM] | [2] 28.6% [6.25 µM] | [3] 17.1% [6.25 µM] | [7] 51.5% [6.25 µM] | [8] 15.7% [6.25 µM]

CC(=O)Cc1nsc(NC(=O)c2cc(-c3cc(Cl)cc(Cl)c3)oc2C)n1
inactive: [1] 88.1% | [2] 98.1% | [3] 101% | [4] 101% | [5] 97.4% | [6] 107% | [7] 99.9% | [8] 103%

O=C1C(Cl)=C(Nc2ccc(O)cc2)C(=O)N1Cc1ccc(Cl)cc1
inactive: [1] 66.5% | [2] 43.2% | [4] 17.6% | [5] 18.1% | [6] 30.9% | [7] 79.9% | [8] 14.9%
active: [3] -30.6%

CC(C)c1ccc(NC(=O)Nc2ccc(NC(=O)CCCC(=O)NOCc3ccccc3)cc2)cc1
inactive: [1] 59.3% | [2] 106% | [3] 89.1% | [4] 107% | [5] 80.2% | [6] 93.4% | [7] 66% | [8] 94.4%

O=C1NC(=O)c2c1c1c3ccccc3ccc1c1[nH]c3ccc(Br)cc3c21
active: [1] 4.7% | [5] 9.71% | [6] 7.95% | [8] 4.99%
inactive: [2] 39.4% | [3] 14% | [4] 18% | [7] 49.3%

O=C(c1ccc(-c2nc(CSc3nc4ccccc4s3)no2)cc1)N1CCSCC1
inactive: [1] 11.1% | [2] 67.7% | [3] 70.6% | [4] 82.4% | [5] 72.5% | [6] 49.8% | [7] 94.9% | [8] 57.7%

CC(=O)OC[C@]12CCC(C)(C)C[C@H]1[C@@]1(O)[C@H](O)C[C@@H]3[C@@]4(C)CCCNC(C)(C)[C@@H]4CC[C@@]3(C)[C@]1(C)CC2
inactive: [1] 104% | [2] 111% | [3] 109% | [4] 109% | [5] 102% | [6] 104% | [7] 109% | [8] 113%

O=C(Nn1c2c(sc1=NCc1ccccc1)C(=O)c1ccccc1C2=O)c1cc2ccc1CCc1ccc(cc1)CC2
active: [3] -85.5%
inactive: [1] 35.1% | [2] 77.3% | [4] 77.5% | [5] 40% | [6] 55.9% | [7] 101% | [8] 74.8%

COc1cc(N2C(=O)[C@H](O)C2c2ccc(SC)cc2)cc(OC)c1OC (some centres undefined)
inactive: [1] 49.2% | [4] 23.7% | [5] 13.5% | [7] 26.1% | [8] 11.8%
active: [2] -6.32% | [3] -39.5% | [6] 1.16%

N#CC1=C(N)Oc2c(sc3c(Br)cccc23)C1c1ccc(F)cc1 (centres undefined)
inactive: [1] 50% | [2] 25.3% | [4] 32.2% | [5] 12.1% | [6] 11.9% | [7] 23.5% | [8] 23.1%
active: [3] -10.3%

COc1ccc(CC(C#N)c2cc3ccccc3[nH]2)cc1 (centres undefined)
inactive: [1] 85.5% | [2] 92.8% | [3] 82.2% | [4] 93.6% | [5] 94% | [6] 92.3% | [7] 87.5% | [8] 84.7%

C=CCc1c(O)c(C(=O)/C=C/c2ccc(Cl)cc2)c(OC)c2ccoc12
inactive: [1] 39.9% | [2] 47.8% | [3] 18.2% | [4] 37.3% | [5] 21.4% | [6] 17.2% | [7] 63.3% | [8] 41.1%

O=C(NCc1ccccc1)Nc1ccccc1CNc1nc(Nc2ccc(OCCN3CCCC3)cc2)ncc1Cl
inactive: [1] 104% | [2] 96.3% | [3] 82.9% | [4] 77.1% | [5] 65.9% | [6] 95.5% | [7] 96.9% | [8] 94.2%

CN(C)C1CCN(Cc2ccc(NC(=O)c3cncc(C#Cc4cnc(N)c5ncccc45)c3)cc2C(F)(F)F)CC1
inactive: [1] 93.7% | [2] 104% | [4] 68.1% | [5] 73.6% | [6] 86.7% | [7] 99.6%
active: [3] -2.09% | [8] 9.65%

O=C(O)/C(=C\c1ccc(Cl)cc1)c1ccc(Cl)cc1
inactive: [1] 95.9% | [2] 82% | [3] 97.2% | [4] 106% | [5] 92.9% | [6] 98.1% | [8] 97.6%

CNc1nc(S(=O)c2ccc(C#N)cc2)nc2ccccc12 (centres undefined)
inactive: [1] 62.4% | [2] 74.6% | [3] 88% | [4] 76% | [5] 72.1% | [6] 51.4% | [8] 99%

O=C(CSc1nnc2n1S(=O)(=O)c1ccccc1N2c1ccccc1)Nc1nc2ccc(F)cc2s1
inactive: [1] 98.4% | [2] 97.1% | [3] 101% | [4] 109% | [5] 93.5% | [6] 93.5% | [8] 108%

CCCCCOc1ccc(C(=O)/C(Br)=C/C(=O)O)cc1
inactive: [1] 92.6% | [2] 110% | [3] 104% | [4] 111% | [5] 91.7% | [6] 89.2% | [8] 107%

CC(C)N1CCN(Cc2ccc3c(NNC(=O)c4ccccc4)nc4cc(F)ccc4n23)CC1
active: [5] 9.7%
inactive: [1] 20.3% | [2] 45.6% | [3] 30.5% | [4] 24.9% | [6] 24.5% | [7] 25% | [8] 23.1%

COc1cnc2c(c1)C(=O)c1c-2n(CCCNCCO)c(=O)c2ccncc12
active: [1] -4.8% | [3] 5.96% | [4] 9.91% | [5] 0.768% | [6] -49.8% | [8] 6.99%
inactive: [2] 19%

Cn1ccc2c3c(ccc21)CC3=O
inactive: [1] 105% | [2] 106% | [3] 106% | [4] 108% | [5] 107% | [6] 101% | [8] 112%

Cc1cc(Cl)ccc1Nc1nc(C(F)(F)F)ccc1C(=O)N/N=C/c1ccc([N+](=O)[O-])cc1
inactive: [4] 93.4%
active: [1] -1.52% | [2] 6.01% | [3] 6.79% | [5] -47.7% | [6] 6.32% | [8] -20.6%

Cc1cccnc1NC(=S)Nc1ncccc1C
inactive: [1] 99.7% | [2] 96.1% | [3] 83.9% | [4] 111% | [5] 82.9% | [6] 101% | [8] 107%

CCn1c(=S)[nH]c2c(=O)n(C)c(=O)n(C)c21
inactive: [1] 104% | [2] 92.6% | [3] 103% | [4] 112% | [5] 102% | [6] 93.1% | [8] 111%

COC(=O)c1c2c(c[n+]([O-])c1C)C(=O)C(NCc1ccccc1)=CC2=O
active: [1] -31.8% | [2] -88.7% | [3] -93.7% | [4] -19% | [5] -58.3% | [6] 1.8% | [8] -0.692%
